Measurements: the supplement of paper PMC6522484
± gives the standard deviation of the averaged measurements.

Tests used:
DLD1 [1] = assay: cell viability (CellTiter-Glo) relative to plate median (fraction of plate median); higher = more viable cells; details: 5 µM; treatment time 24 h; reporter: 7TFP
In short: (§1)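 Colorectal cancer cell lines stably carrying lentiviral TCF/Wnt firefly luciferase reporters (7TFP or TCF4/Wnt) were plated in 384-well plates and, 24 h later, given library compounds at a final 5 µM for 24 h. Firefly luciferase or CellTiterGlo luminescence was read on parallel plates with a Tecan F500 reader. Each well's signal was normalised to the plate median in webcellHTS2 (additive, without log transformation). Values are the mean of two independent replicates.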

HCT116 = assay: as above; details: 5 µM; treatment time 24 h; reporter: TCF4/Wnt
In short: as §1

SW480 [2] = assay: as above; details: 5 µM; treatment time 24 h; reporter: 7TFP
In short: as §1

DLD1 [3] = assay: TCF/Wnt firefly luciferase reporter signal relative to plate median (fraction of plate median); higher = higher Wnt reporter signal; details: 5 µM; treatment time 24 h; reporter: 7TFP
In short: as §1

SW480 [4] = assay: as above; details: 5 µM; treatment time 24 h; reporter: 7TFP
In short: as §1

Row | SMILES | cell viability (DLD1 [1]) | cell viability (HCT116) | cell viability (SW480 [2]) | TCF/Wnt firefly luciferase reporter signal (DLD1 [3]) | TCF/Wnt firefly luciferase reporter signal (SW480 [4])
1 | CC1(C)S[C@@H]2[C@H](NC(=O)Cc3ccccc3)C(=O)N2[C@H]1C(=O)O | 0.914 ± 0.0057 | 0.968 ± 0.025 | 1.02 ± 0.067 | 1.16 ± 0.11 | 0.949 ± 0.14
2 | C[C@]1(OC(=O)/C=C/c2ccccc2)C[C@@H](O)[C@]2(O)C=CO[C@@H](O[C@@H]3O[C@H](CO)[C@@H](O)[C@H](O)[C@H]3O)[C@@H]21 | 1.035 ± 0.0071 | 1.02 ± 0.11 | 1.06 ± 0.05 | 1.12 ± 0.028 | 1.03 ± 0.05
3 | CN1CC(=O)N2[C@H](c3ccc4c(c3)OCO4)c3[nH]c4ccccc4c3C[C@@H]2C1=O | 0.995 ± 0.079 | 1.08 ± 0.028 | 0.995 ± 0.021 | 0.973 ± 0.081 | 0.941 ± 0.098
4 | NCC(O)CC(=O)O (stereo not given) | 1.035 ± 0.0071 | 1.04 ± 0.09 | 0.965 ± 0.028 | 1.04 ± 0.035 | 1.07 ± 0.035
5 | C[C@@H]1O[C@@H](O[C@H]2[C@H](O[C@H]3CC[C@@]4(C)[C@@H](CC[C@]5(C)[C@@H]4CC=C4[C@@H]6CC(C)(C)CC[C@]6(C(=O)O)CC[C@]45C)[C@]3(C)CO)OC[C@H](O)[C@@H]2O)[C@H](O)[C@H](O)[C@H]1O | 1.04 ± 0.062 | 1.05 ± 0.1 | 1.03 ± 0.098 | 1.04 ± 0.014 | 1.06 ± 0.064
6 | C=C1C(N)CC2CC1C2(C)C (stereo not drawn) [3-AMINO-beta-PINENE] | 0.974 ± 0.093 | 0.9965 ± 0.005 | 0.918 ± 0.024 | 0.893 ± 0.0071 | 0.888 ± 0.016
7 | Cc1ccc(C)c(OCCCC(C)(C)C(=O)O)c1 | 0.985 ± 0.092 | 0.986 ± 0.034 | 1.01 ± 0.015 | 1.015 ± 0.0071 | 1.06 ± 0.05
8 | CCCc1cc(=O)[nH]c(=S)[nH]1 | 0.959 ± 0.033 | 1.065 ± 0.0071 | 0.998 ± 0.031 | 0.98 ± 0.057 | 1.02 ± 0.028
9 | COC(=O)Nc1nc2cc(Sc3ccccc3)ccc2[nH]1 | 1.01 ± 0.014 | 1.03 | 1.03 ± 0.05 | 0.99 ± 0.071 | 0.995 ± 0.05
10 | O=C(/C=C/c1ccc(O)cc1)c1ccc(O)cc1O | 0.97 ± 0.012 | 1.03 ± 0.08 | 0.968 ± 0.0099 | 1 ± 0.15 | 0.862 ± 0.076
11 | CC[C@H]1OC(=O)C[C@@H](O)[C@H](C)[C@@H](O[C@@H]2O[C@H](C)[C@@H](O[C@H]3C[C@@](C)(O)[C@@H](O)[C@H](C)O3)[C@H](N(C)C)[C@H]2O)[C@@H](CC=O)C[C@@H](C)C(=O)/C=C/C(C)=C/[C@@H]1CO[C@@H]1O[C@H](C)[C@@H](O)[C@@H](OC)[C@H]1OC | 0.947 ± 0.046 | 1.08 ± 0.021 | 1.07 ± 0.021 | 1.1 ± 0.099 | 1.035 ± 0.0071
12 | CC(N)C12CC3CC(CC(C3)C1)C2 (stereo not given) | 1.02 ± 0.028 | 0.986 ± 0.02 | 0.977 ± 0.025 | 0.962 ± 0.03 | 0.9945 ± 0.0078
13 | CCc1cnn2c(NCc3ccc[n+]([O-])c3)cc(N3CCCC[C@H]3CCO)nc12 [Dinaciclib] | 0.99 ± 0.042 | 0.779 ± 0.069 | 1.32 ± 0.12 | 0.57 ± 0.12 | 0.789 ± 0.035
14 | CCCCN(CCCC)CCCOC(=O)c1ccc(N)cc1 | 0.877 ± 0.033 | 0.92 ± 0.13 | 0.954 ± 0.053 | 1.11 ± 0.014 | 0.993 ± 0.011
15 | COc1c2c(c(O)c3c4c(c(C)cc13)C1OC3(C(OC)OC)OC1C(O[C@H]1C[C@@H](O)[C@@](O)(C(C)=O)[C@H](C)O1)(O4)C3(O)CO)C(=O)C(O)CC2O[C@H]1C[C@@](C)(O)[C@H](OC(C)=O)[C@H](C)O1 (stereo not given in full) [Trioxacarcin B] | 1.09 ± 0.29 | 1.11 ± 0.014 | 1.06 | 0.739 ± 0.21 | 0.893 ± 0.14
16 | Cc1cc(O)c2c3c(ccc2c1)C(=O)c1c(O)cccc1C3=O [Tetrangulol] | 1.02 ± 0.065 | 0.985 ± 0.018 | 0.972 ± 0.015 | 0.978 ± 0.023 | 0.974 ± 0.035
17 | O=C1CCc2cc(OCCCCc3nnnn3C3CCCCC3)ccc2N1 | 0.979 ± 0.03 | 1.09 ± 0.028 | 1.035 ± 0.0071 | 1.03 ± 0.021 | 0.987 ± 0.075
18 | CC(C)C[C@H]1NC(=O)[C@@H](NC(=O)c2ncccc2O)[C@@H](C)OC(=O)[C@H](c2ccccc2)N(C)C(=O)[C@H](C)NC(=O)[C@H]([C@@H](C)C(C)C)N(C)C(=O)CN(C)C(=O)[C@H]2C[C@@H](O)CN2C1=O [Viridogrisein] | 1.04 ± 0.11 | 0.954 ± 0.066 | 0.971 ± 0.11 | 1.12 ± 0.021 | 0.999 ± 0.073
19 | NC(=O)NO | 1.06 ± 0.09 | 1.05 ± 0.042 | 1.09 ± 0.028 | 1.03 ± 0.11 | 1.03 ± 0.12
20 | O=C(O)c1cc(O)c2c(c1)C(=O)c1cc(O)cc(O)c1C2=O | 0.873 ± 0.11 | 0.866 ± 0.057 | 0.991 ± 0.013 | 0.926 ± 0.22 | 1.12 ± 0.11
21 | CC(=O)O[C@H]1C(=O)[C@@]2(C)[C@H]([C@H](OC(=O)c3ccccc3)[C@]3(O)C[C@H](OC(=O)[C@H](O)[C@@H](NC(=O)c4ccccc4)c4ccccc4)C(C)=C1C3(C)C)[C@]1(OC(C)=O)CO[C@@H]1C[C@@H]2O | 0.901 ± 0.03 | 0.498 ± 0.016 | 1.11 ± 0.092 | 0.792 ± 0.27 | 0.755 ± 0.23
22 | CS(=O)(=O)c1ccc([C@@H](O)[C@@H](CO)NC(=O)C(Cl)Cl)cc1 | 0.914 ± 0.055 | 0.958 ± 0.06 | 0.925 ± 0.014 | 0.982 ± 0.018 | 0.814 ± 0.058
23 | CC(C[N+](C)(C)C)OC(N)=O (stereo not given) | 1.14 ± 0.035 | 0.8 ± 0.48 | 1.1 ± 0.12 | 0.925 ± 0.037 | 1.05 ± 0.071
24 | C=C1CCC2C(CC2(C)C)C(=O)CCC1O (stereo not given) | 0.969 ± 0.037 | 0.962 ± 0.023 | 0.97 ± 0.0014 | 0.932 ± 0.025 | 0.9285 ± 0.0064
25 | COc1cc(OC)c2ccc(=O)oc2c1 | 1.08 ± 0.057 | 0.999 ± 0.2 | 1.07 | 1.02 ± 0.084 | 1.01 ± 0.071
26 | CC(C)Cc1ccc(C(C)C(=O)O)cc1 (stereo not given) | 0.962 ± 0.082 | 1.04 ± 0.028 | 1.04 ± 0.068 | 1.03 ± 0.021 | 1.06 ± 0.028
27 | COc1cc2c(cc1OC)-c1c(oc3cc(O)cc(O)c3c1=O)CO2 | 0.988 ± 0.12 | 0.972 ± 0.096 | 0.972 ± 0.0042 | 1.22 ± 0.05 | 1.03 ± 0.035
28 | COc1ccc([C@H]2Oc3cc(OC)cc(OC)c3C[C@H]2O)cc1 | 1 ± 0.029 | 0.941 ± 0.098 | 0.9645 ± 0.005 | 0.923 ± 0.046 | 1.03 ± 0.052
